Biological target: pT7_6His-AlfaTag-HOXD13 (human, UniProt P35453 263-343)
Assay: PADIT-seq
Settings: dsDNA, one strand shown

Chain of pT7_6His-AlfaTag-HOXD13 (P35453 263-343): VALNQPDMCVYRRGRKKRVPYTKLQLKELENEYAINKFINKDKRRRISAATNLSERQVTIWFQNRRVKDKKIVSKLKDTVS

| Sequence | binding signal |
| --- | --- |
| CTCGAGGATATCAAGATCTGGCCTCGGCATTTTACTTGGAACCTCTAGCTAGCCGACTCACTATAGGGATAATCGCCCTGAGCAAAGACC | 1.23 ± 0.0944 log2FC |
| CTCGAGGATATCAAGATCTGGCCTCGGCCGCCTAAAAGGAACCTCTAGCTAGCCGACTCACTATAGGGATAATCGCCCTGAGCAAAGACC | -0.524 ± 0.115 log2FC |
| CTCGAGGATATCAAGATCTGGCCTCGGCTAATGGGCGGGAACCTCTAGCTAGCCGACTCACTATAGGGATAATCGCCCTGAGCAAAGACC | 0.254 ± 0.0964 log2FC |
| CTCGAGGATATCAAGATCTGGCCTCGGCACCATAAAAGGAACCTCTAGCTAGCCGACTCACTATAGGGATAATCGCCCTGAGCAAAGACC | 2.69 ± 0.0753 log2FC |
| CTCGAGGATATCAAGATCTGGCCTCGGCCTTTGGGCGGGAACCTCTAGCTAGCCGACTCACTATAGGGATAATCGCCCTGAGCAAAGACC | -0.932 ± 0.115 log2FC |
| CTCGAGGATATCAAGATCTGGCCTCGGCCTTTTAGGAGGAACCTCTAGCTAGCCGACTCACTATAGGGATAATCGCCCTGAGCAAAGACC | 1.3 ± 0.0799 log2FC |
| CTCGAGGATATCAAGATCTGGCCTCGGCTAGTGGGCGGGAACCTCTAGCTAGCCGACTCACTATAGGGATAATCGCCCTGAGCAAAGACC | -0.725 ± 0.112 log2FC |
| CTCGAGGATATCAAGATCTGGCCTCGGCACCGTAAAAGGAACCTCTAGCTAGCCGACTCACTATAGGGATAATCGCCCTGAGCAAAGACC | 1.91 ± 0.0753 log2FC |
| CTCGAGGATATCAAGATCTGGCCTCGGCGTTTTATGCGGAACCTCTAGCTAGCCGACTCACTATAGGGATAATCGCCCTGAGCAAAGACC | 2.07 ± 0.0741 log2FC |
| CTCGAGGATATCAAGATCTGGCCTCGGCTGTTGGGCGGGAACCTCTAGCTAGCCGACTCACTATAGGGATAATCGCCCTGAGCAAAGACC | -1.03 ± 0.1 log2FC |
| CTCGAGGATATCAAGATCTGGCCTCGGCGACCCACGCGGAACCTCTAGCTAGCCGACTCACTATAGGGATAATCGCCCTGAGCAAAGACC | -1.05 ± 0.109 log2FC |

Biological target: pT7_6His-AlfaTag-ZIF268 (human, UniProt P18146 335-423)
Assay: PADIT-seq
Settings: dsDNA, one strand shown

| Sequence | binding signal |
| --- | --- |
| CTCGAGGATATCAAGATCTGGCCTCGGCGTTTTACCAGGAACCTCTAGCTAGCCGACTCACTATAGGGATAATCGCCCTGAGCAAAGACC | 0.0291 ± 0.0981 log2FC |
| CTCGAGGATATCAAGATCTGGCCTCGGCCTTTTATCGGGAACCTCTAGCTAGCCGACTCACTATAGGGATAATCGCCCTGAGCAAAGACC | 0.0806 ± 0.0794 log2FC |
| CTCGAGGATATCAAGATCTGGCCTCGGCTTTTTAGAAGGAACCTCTAGCTAGCCGACTCACTATAGGGATAATCGCCCTGAGCAAAGACC | 0.0735 ± 0.104 log2FC |
| CTCGAGGATATCAAGATCTGGCCTCGGCCGCCCACCGGGAACCTCTAGCTAGCCGACTCACTATAGGGATAATCGCCCTGAGCAAAGACC | 0.114 ± 0.0972 log2FC |
| CTCGAGGATATCAAGATCTGGCCTCGGCCAGATAAAAGGAACCTCTAGCTAGCCGACTCACTATAGGGATAATCGCCCTGAGCAAAGACC | 0.0449 ± 0.11 log2FC |
| CTCGAGGATATCAAGATCTGGCCTCGGCCTTTTAAGGGGAACCTCTAGCTAGCCGACTCACTATAGGGATAATCGCCCTGAGCAAAGACC | 0.073 ± 0.082 log2FC |
| CTCGAGGATATCAAGATCTGGCCTCGGCCTTTTAAAAGGAACCTCTAGCTAGCCGACTCACTATAGGGATAATCGCCCTGAGCAAAGACC | 0.098 ± 0.0706 log2FC |
| CTCGAGGATATCAAGATCTGGCCTCGGCAAATTAAAAGGAACCTCTAGCTAGCCGACTCACTATAGGGATAATCGCCCTGAGCAAAGACC | 0.0496 ± 0.0856 log2FC |
| CTCGAGGATATCAAGATCTGGCCTCGGCAGGATAAAAGGAACCTCTAGCTAGCCGACTCACTATAGGGATAATCGCCCTGAGCAAAGACC | 0.0545 ± 0.0675 log2FC |
| CTCGAGGATATCAAGATCTGGCCTCGGCCTTTTACGGGGAACCTCTAGCTAGCCGACTCACTATAGGGATAATCGCCCTGAGCAAAGACC | 0.0515 ± 0.0862 log2FC |
| CTCGAGGATATCAAGATCTGGCCTCGGCGCGTGGACAGGAACCTCTAGCTAGCCGACTCACTATAGGGATAATCGCCCTGAGCAAAGACC | 0.15 ± 0.106 log2FC |
| CTCGAGGATATCAAGATCTGGCCTCGGCGCGAAGGCGGGAACCTCTAGCTAGCCGACTCACTATAGGGATAATCGCCCTGAGCAAAGACC | 0.278 ± 0.0993 log2FC |
| CTCGAGGATATCAAGATCTGGCCTCGGCTTTTTATCGGGAACCTCTAGCTAGCCGACTCACTATAGGGATAATCGCCCTGAGCAAAGACC | 0.00149 ± 0.091 log2FC |
| CTCGAGGATATCAAGATCTGGCCTCGGCCGCCAGCGCGGAACCTCTAGCTAGCCGACTCACTATAGGGATAATCGCCCTGAGCAAAGACC | 0.462 ± 0.139 log2FC |
| CTCGAGGATATCAAGATCTGGCCTCGGCTTTTTACAGGGAACCTCTAGCTAGCCGACTCACTATAGGGATAATCGCCCTGAGCAAAGACC | 0.066 ± 0.102 log2FC |
| CTCGAGGATATCAAGATCTGGCCTCGGCGTCATAAAAGGAACCTCTAGCTAGCCGACTCACTATAGGGATAATCGCCCTGAGCAAAGACC | 0.00486 ± 0.0824 log2FC |
| CTCGAGGATATCAAGATCTGGCCTCGGCCCTGTAAAAGGAACCTCTAGCTAGCCGACTCACTATAGGGATAATCGCCCTGAGCAAAGACC | 0.046 ± 0.0931 log2FC |
| CTCGAGGATATCAAGATCTGGCCTCGGCGCGTGGGGTGGAACCTCTAGCTAGCCGACTCACTATAGGGATAATCGCCCTGAGCAAAGACC | 1.28 ± 0.111 log2FC |
| CTCGAGGATATCAAGATCTGGCCTCGGCTATTGGGCGGGAACCTCTAGCTAGCCGACTCACTATAGGGATAATCGCCCTGAGCAAAGACC | 0.205 ± 0.0951 log2FC |
| CTCGAGGATATCAAGATCTGGCCTCGGCGACATAAAAGGAACCTCTAGCTAGCCGACTCACTATAGGGATAATCGCCCTGAGCAAAGACC | 0.00765 ± 0.0777 log2FC |

| Sequence | binding signal |
| --- | --- |
| CTCGAGGATATCAAGATCTGGCCTCGGCGCGTGGGTCGGAACCTCTAGCTAGCCGACTCACTATAGGGATAATCGCCCTGAGCAAAGACC | 1.38 ± 0.0983 log2FC |
| CTCGAGGATATCAAGATCTGGCCTCGGCGCTTGGGCGGGAACCTCTAGCTAGCCGACTCACTATAGGGATAATCGCCCTGAGCAAAGACC | 0.158 ± 0.0966 log2FC |
| CTCGAGGATATCAAGATCTGGCCTCGGCGTTTTAGCAGGAACCTCTAGCTAGCCGACTCACTATAGGGATAATCGCCCTGAGCAAAGACC | 0.0694 ± 0.112 log2FC |
| CTCGAGGATATCAAGATCTGGCCTCGGCTCACTAAAAGGAACCTCTAGCTAGCCGACTCACTATAGGGATAATCGCCCTGAGCAAAGACC | 0.00307 ± 0.107 log2FC |
| CTCGAGGATATCAAGATCTGGCCTCGGCAGCGTAAAAGGAACCTCTAGCTAGCCGACTCACTATAGGGATAATCGCCCTGAGCAAAGACC | 0.0644 ± 0.094 log2FC |
| CTCGAGGATATCAAGATCTGGCCTCGGCGCGTGGGTTGGAACCTCTAGCTAGCCGACTCACTATAGGGATAATCGCCCTGAGCAAAGACC | 2.53 ± 0.0963 log2FC |
| CTCGAGGATATCAAGATCTGGCCTCGGCACTATAAAAGGAACCTCTAGCTAGCCGACTCACTATAGGGATAATCGCCCTGAGCAAAGACC | 0.0278 ± 0.1 log2FC |
| CTCGAGGATATCAAGATCTGGCCTCGGCGCGTGGCGGGGAACCTCTAGCTAGCCGACTCACTATAGGGATAATCGCCCTGAGCAAAGACC | 0.049 ± 0.11 log2FC |
| CTCGAGGATATCAAGATCTGGCCTCGGCATTTTACTTGGAACCTCTAGCTAGCCGACTCACTATAGGGATAATCGCCCTGAGCAAAGACC | 0.0654 ± 0.0956 log2FC |
| CTCGAGGATATCAAGATCTGGCCTCGGCCGCCTAAAAGGAACCTCTAGCTAGCCGACTCACTATAGGGATAATCGCCCTGAGCAAAGACC | 0.0248 ± 0.0968 log2FC |
| CTCGAGGATATCAAGATCTGGCCTCGGCTAATGGGCGGGAACCTCTAGCTAGCCGACTCACTATAGGGATAATCGCCCTGAGCAAAGACC | 0.0526 ± 0.0899 log2FC |
| CTCGAGGATATCAAGATCTGGCCTCGGCACCATAAAAGGAACCTCTAGCTAGCCGACTCACTATAGGGATAATCGCCCTGAGCAAAGACC | 0.0345 ± 0.0841 log2FC |
| CTCGAGGATATCAAGATCTGGCCTCGGCCTTTGGGCGGGAACCTCTAGCTAGCCGACTCACTATAGGGATAATCGCCCTGAGCAAAGACC | 0.262 ± 0.0913 log2FC |
| CTCGAGGATATCAAGATCTGGCCTCGGCCTTTTAGGAGGAACCTCTAGCTAGCCGACTCACTATAGGGATAATCGCCCTGAGCAAAGACC | 0.0187 ± 0.0815 log2FC |
| CTCGAGGATATCAAGATCTGGCCTCGGCTAGTGGGCGGGAACCTCTAGCTAGCCGACTCACTATAGGGATAATCGCCCTGAGCAAAGACC | 1.78 ± 0.084 log2FC |
| CTCGAGGATATCAAGATCTGGCCTCGGCACCGTAAAAGGAACCTCTAGCTAGCCGACTCACTATAGGGATAATCGCCCTGAGCAAAGACC | 0.0818 ± 0.0804 log2FC |
| CTCGAGGATATCAAGATCTGGCCTCGGCGTTTTATGCGGAACCTCTAGCTAGCCGACTCACTATAGGGATAATCGCCCTGAGCAAAGACC | 0.0171 ± 0.08 log2FC |
| CTCGAGGATATCAAGATCTGGCCTCGGCTGTTGGGCGGGAACCTCTAGCTAGCCGACTCACTATAGGGATAATCGCCCTGAGCAAAGACC | 0.111 ± 0.0773 log2FC |
| CTCGAGGATATCAAGATCTGGCCTCGGCGACCCACGCGGAACCTCTAGCTAGCCGACTCACTATAGGGATAATCGCCCTGAGCAAAGACC | 0.214 ± 0.0833 log2FC |

From doi:10.1101/2024.03.05.583629
